Results on 33 compounds are retold here after PubChem BioAssay AID1508625 (Wald Lab, School of Medicine, Case Western Reserve …, 2021).

A short description of this assay: enhancers of NK cell killing of ovarian tumor cells, primary screen, imaging, OVCAR3, primary NK cells, calcein-AM imaging (AID 1508625).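 Also: compound given to NK cells 16 h before adding targets at 1.5 to 1 ratio.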 The following applies: OVCAR3 lysis by primary NK cells, at 5 µM; z-score: measured here: robust Z-score, single-point normalisation.

As to `COc1ccc2c(c1OC)C(=O)OC2CC(=O)c1ccc(C)cc1` (stereo unspecified), the corrected activity, negative = more killing was -8.12% and the z-score is -1.71.

Turning to `O=C(CNC(=O)OCc1ccccc1)Oc1cc2oc(=O)c3c(c2cc1Cl)CCC3`, the corrected activity, negative = more killing was -2.23% and the z-score is -0.829.

Regarding `Cc1ccc(-n2c(C)cc(C(=S)N3CCOCC3)c2C)cc1Cl`, the corrected activity, negative = more killing was -4.03% and the z-score was -1.54.

Take `Cc1ccc2c(c1)NCC(C(=O)O)O2` (stereo unspecified): the corrected activity, negative = more killing is -4.87% and the z-score was -1.31.

On to `CCC(Cc1ccccc1)NS(=O)(=O)c1ccc(F)c(C(=O)Nc2ccc(C)c(F)c2)c1` (stereo unspecified), for which the corrected activity, negative = more killing was -2.04% and the z-score is -0.551.

With `Cc1ccc(C)c(C(=O)COC(=O)CNS(=O)(=O)c2ccccc2)c1`, the corrected activity, negative = more killing is -1.55% and the z-score was -0.589.

As for `CCOc1cccc(C=NN2CCN(Cc3ccccc3)CC2)c1O`, the corrected activity, negative = more killing is -2.77% and the z-score is -1.21.

Take `Cc1ccccc1NC(=O)OCc1ccccc1`: the corrected activity, negative = more killing is -1.84% and the z-score is -1.03.

For `CC(C(=O)N1CCN(c2ccccc2)CC1)c1ccc([N+](=O)[O-])cc1` (stereo unspecified), the corrected activity, negative = more killing is -3.44% and the z-score is -1.91.

On to `Cc1ccc(N2CC(C(=O)Nc3cccc(C)n3)CC2=O)cc1` (stereo unspecified), for which the corrected activity, negative = more killing was -3% and the z-score was -1.13.

In the case of `CCC1CCCCN1C(=O)c1sc2ncn(Cc3ccccc3F)c(=O)c2c1C` (stereo unspecified), the corrected activity, negative = more killing was -3.67% and the z-score is -1.34.

As to `Cc1cc(C)c(S(=O)(=O)NCc2ccc(C(=O)NCCc3ccc(Cl)cc3)cc2)c(C)c1`, the corrected activity, negative = more killing is -5.64% and the z-score was -1.38.

With `O=C(Nc1cccc(Br)c1)c1ccc2snnc2c1`, the corrected activity, negative = more killing is -3.91% and the z-score is -1.17.

For `C(=Cc1ccccc1)CN1CCN(C2c3ccccc3-c3ccccc32)CC1`, the corrected activity, negative = more killing is -0.148% and the z-score is -0.0313.

As to `O=C(c1ccncc1)N1CCN(CC2CC=CCC2)CC1` (stereo unspecified), the corrected activity, negative = more killing was -3.11% and the z-score was -1.39.

`O=C(O)C1C2C=CC(O2)C1C(=O)Nc1ccccc1C(F)(F)F` (stereo unspecified): the corrected activity, negative = more killing is -3.8% and the z-score was -1.56.

As for `Cc1nc2sccn2c1C(=O)NN=Cc1ccc(C(C)C)cc1`, the corrected activity, negative = more killing was -4.02% and the z-score is -1.71.

As to `O=C1C(=O)N(Cc2cccnc2)C(c2ccncc2)C1=C(O)c1ccc(F)cc1` (stereo unspecified), the corrected activity, negative = more killing was -3.73% and the z-score was -1.62.

Take `Cc1ccc2oc(-c3ccc(NC(=O)c4cccc(F)c4)c(C)c3)nc2c1`: the corrected activity, negative = more killing is -9.28% and the z-score is -3.29.

As to `C#CCN1C(=O)C(O)(CC(=O)c2cccc3ccccc23)c2ccccc21` (stereo unspecified), the corrected activity, negative = more killing was -5.41% and the z-score was -2.06.

For `COCCNCC(O)Cn1c2ccccc2c2ccccc21` (stereo unspecified), the corrected activity, negative = more killing is 2.4% and the z-score is 0.916.

For `N=C1NC(=O)C(=Cc2ccc(F)cc2)S1`, the corrected activity, negative = more killing is -5.91% and the z-score was -2.51.

As for `COc1ccc(N(CC(=O)Nc2c(C)n(C)n(-c3ccccc3)c2=O)S(C)(=O)=O)c(OC)c1`, the corrected activity, negative = more killing is -0.645% and the z-score was -0.246.

Take `COc1ccccc1CN1CCN(C2CCN(Cc3ccccc3)CC2)CC1`: the corrected activity, negative = more killing is 0.136% and the z-score was 0.0605.

In the case of `CCOC(=O)C1=C(C)Nc2sc(C(=O)c3ccc(C)cc3)c(N)c2C1c1ccc(C(=O)OC)cc1` (stereo unspecified), the corrected activity, negative = more killing is -4.02% and the z-score was -1.2.

Turning to `Cc1n[nH]c(C)c1CCC(=O)NN=Cc1ccccc1O`, the corrected activity, negative = more killing was -1.49% and the z-score was -0.652.

With `COC(=O)c1cc(NC(=O)c2cc3nc(-c4ccc(Cl)cc4)cc(C(F)(F)F)n3n2)cc(C(=O)OC)c1`, the corrected activity, negative = more killing is -8% and the z-score was -2.54.

As for `Cc1ccc(C(=O)Nc2cccc(C(=O)N3CCOCC3)c2)cc1Cl`, the corrected activity, negative = more killing was -0.0326% and the z-score was -0.0182.

With `O=C(Nc1ccccc1[N+](=O)[O-])C12CC3CC(CC(C3)C1)C2`, the corrected activity, negative = more killing is -1.55% and the z-score is -0.55.

Regarding `CC1CCC(NC2CCCc3c2[nH]c2ccc([N+](=O)[O-])cc32)CC1` (stereo unspecified), the corrected activity, negative = more killing was 3.89% and the z-score was 1.7.

With `CCOc1ccc(NC(=O)Cn2c(=O)n(CCc3ccccc3)c(=O)c3c4c(sc32)CCCC4)cc1`, the corrected activity, negative = more killing was -8.33% and the z-score was -2.36.

As to `C=CCn1c(COc2cccc3cccnc23)nnc1SCC(=O)OC`, the corrected activity, negative = more killing is -7.09% and the z-score was -2.01.

Turning to `Cc1c(N=Cc2c[nH]c3ccccc23)cccc1[N+](=O)[O-]`, the corrected activity, negative = more killing is -2.05% and the z-score is -0.872.
